# From the supplement of paper PMC10037445
# In all, about 2,900 compounds were measured (“NF-kB SEAP reporter activity, fold change vs agonist alone”: median about 0.99, highest 2% from about 2.6 on). This is one part of a sample in which the highest values are shown more often than they occur.
# Columns and labels:
# RAW-Dual [1] = test: NF-kB SEAP reporter activity, fold change vs agonist alone; higher = enhanced NF-kB activity; settings: library stock concentration (final ~1000-fold dilution): 10 mM
# Outline: (§1)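 RAW-Dual macrophages (50,000 cells/well in DMEM, 384-well plates) received 50 nL of library stock by pin tool, then a PRR agonist 1 h later, and were kept at 37 °C, 5% CO2. After 20 hours, supernatant was read for IRF by QuantiLuc luminescence and for NF-κB by QuantiBlue absorbance at 620 nm. Reporter activity is fold change over agonist-alone wells. Cytotoxic wells had IncuCyte confluency below 70% of agonist controls in both mask sets.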
# RAW-Dual [2] = test: NF-kB SEAP reporter activity, fold change vs agonist alone; cytotoxicity flag (confluency mask): not cytotoxic; higher = enhanced NF-kB activity
# Outline: as §1
# RAW-Dual [3] = test: NF-kB SEAP reporter activity, fold change vs agonist alone; cytotoxicity flag (confluency mask): cytotoxic (confluency <70% of control); higher = enhanced NF-kB activity
# Outline: as §1
# [4] = cytotoxicity flag (confluency mask): not cytotoxic, agonist: Imiquimod (TLR7) […]
# [5] = cytotoxicity flag (confluency mask): not cytotoxic, agonist: MPLA (TLR4) […]
# [6] = agonist: ODN 1826 (TLR9) 0.5 ug/mL
# [7] = agonist: Pam2CSK4 (TLR2/6) 0.1 ug/mL
# [8] = agonist: Pam3CSK4 (TLR2/1) 0.1 ug/mL
smiles,measurement,setting,value
CC(/C=C/C=C(\C)C(=O)OC1OC(COC2OC(CO)C(O)C(O)C2O)C(O)C(O)C1O)=C\C=C\C=C(C)\C=C\C=C(/C)C(=O)OC1OC(COC2OC(CO)C(O)C(O)C2O)C(O)C(O)C1O (stereo not given),NF-kB SEAP reporter activity,RAW-Dual [1]; [4],0.915
same,NF-kB SEAP reporter activity,RAW-Dual [1]; [5],1.03
CS(=O)(=O)N1CCN(Cc2cc3nc(-c4cccc5[nH]ncc45)nc(N4CCOCC4)c3s2)CC1,NF-kB SEAP reporter activity,RAW-Dual [1]; [4],1.77
same,NF-kB SEAP reporter activity,RAW-Dual [1]; [5],1.75
Fc1ccc2[nH]ccc2c1-c1nc(N2CCOCC2)c2sc(CN3CCN(CC4CC4)CC3)cc2n1 (library stock concentration (final ~1000-fold dilution): 10 mM),NF-kB SEAP reporter activity,RAW-Dual [2]; agonist: LPS (TLR4) 0.1 ug/mL,2.9
same,NF-kB SEAP reporter activity,RAW-Dual [2]; [6],0.272
same,NF-kB SEAP reporter activity,RAW-Dual [2]; [7],1.03
same,NF-kB SEAP reporter activity,RAW-Dual [2]; [8],0.935
CS(=O)(=O)N1CCN(Cc2cc3nc(-c4cccc5[nH]ncc45)nc(N4CCOCC4)c3s2)CC1 (library stock concentration (final ~1000-fold dilution): 10 mM),NF-kB SEAP reporter activity,RAW-Dual [2]; agonist: LPS (TLR4) 0.1 ug/mL,1.87
same,NF-kB SEAP reporter activity,RAW-Dual [2]; [6],0.247
same,NF-kB SEAP reporter activity,RAW-Dual [2]; [7],1.02
same,NF-kB SEAP reporter activity,RAW-Dual [2]; [8],0.72
O=C(CCNC(=O)c1ccc(OC(F)(F)F)cc1)NC1CCCc2ccccc21 (stereo not given) (library stock concentration (final ~1000-fold dilution): 10 mM),NF-kB SEAP reporter activity,RAW-Dual [2]; agonist: LPS (TLR4) 0.1 ug/mL,0.767
same,NF-kB SEAP reporter activity,RAW-Dual [2]; [6],1.33
same,NF-kB SEAP reporter activity,RAW-Dual [2]; [7],0.519
same,NF-kB SEAP reporter activity,RAW-Dual [2]; [8],0.68
CC(/C=C/C=C(\C)C(=O)OC1OC(COC2OC(CO)C(O)C(O)C2O)C(O)C(O)C1O)=C\C=C\C=C(C)\C=C\C=C(/C)C(=O)OC1OC(COC2OC(CO)C(O)C(O)C2O)C(O)C(O)C1O (stereo not given) (library stock concentration (final ~1000-fold dilution): 10 mM),NF-kB SEAP reporter activity,RAW-Dual [2]; agonist: LPS (TLR4) 0.1 ug/mL,1.08
same,NF-kB SEAP reporter activity,RAW-Dual [2]; [6],0.948
same,NF-kB SEAP reporter activity,RAW-Dual [2]; [7],1.16
same,NF-kB SEAP reporter activity,RAW-Dual [2]; [8],1.19
COc1cc2c(cc1OC)CC(=O)N(CCCN(C)CC1Cc3cc(OC)c(OC)cc31)CC2.Cl (stereo not given),NF-kB SEAP reporter activity,RAW-Dual [1]; [4],0.885
same,NF-kB SEAP reporter activity,RAW-Dual [1]; [5],0.951
CCOC(=O)NC1CCC2C(C1)CC1C(=O)OC(C)C1C2/C=C/c1ccc(-c2cccc(F)c2)cn1 (stereo not given),NF-kB SEAP reporter activity,RAW-Dual [1]; [4],0.145
same,NF-kB SEAP reporter activity,RAW-Dual [1]; [5],0.289
COc1cc2c(cc1OC)CC(=O)N(CCCN(C)CC1Cc3cc(OC)c(OC)cc31)CC2.Cl (stereo not given) (library stock concentration (final ~1000-fold dilution): 10 mM),NF-kB SEAP reporter activity,RAW-Dual [2]; agonist: LPS (TLR4) 0.1 ug/mL,1.3
same,NF-kB SEAP reporter activity,RAW-Dual [2]; [6],0.895
same,NF-kB SEAP reporter activity,RAW-Dual [2]; [7],0.867
same,NF-kB SEAP reporter activity,RAW-Dual [2]; [8],1.1
Fc1ccc2[nH]ccc2c1-c1nc(N2CCOCC2)c2sc(CN3CCN(CC4CC4)CC3)cc2n1,NF-kB SEAP reporter activity,RAW-Dual [1]; [4],0.944
same,NF-kB SEAP reporter activity,RAW-Dual [1]; [5],1.25
O=C(CCNC(=O)c1ccc(OC(F)(F)F)cc1)NC1CCCc2ccccc21 (stereo not given),NF-kB SEAP reporter activity,RAW-Dual [1]; [4],1.66
same,NF-kB SEAP reporter activity,RAW-Dual [1]; [5],1.13
CCOC(=O)NC1CCC2C(C1)CC1C(=O)OC(C)C1C2/C=C/c1ccc(-c2cccc(F)c2)cn1 (stereo not given) (library stock concentration (final ~1000-fold dilution): 10 mM),NF-kB SEAP reporter activity,RAW-Dual [2]; agonist: LPS (TLR4) 0.1 ug/mL,0.824
same,NF-kB SEAP reporter activity,RAW-Dual [2]; [6],0.243
same,NF-kB SEAP reporter activity,RAW-Dual [2]; [7],0.212
same,NF-kB SEAP reporter activity,RAW-Dual [2]; [8],0.158
NC(=O)N1CCC(CC(=O)N2CCC(C3c4ncc(Br)cc4CCc4cc(Cl)cc(Br)c43)CC2)CC1 (stereo not given) (library stock concentration (final ~1000-fold dilution): 10 mM),NF-kB SEAP reporter activity,RAW-Dual [3]; agonist: LPS (TLR4) 0.1 ug/mL,0.422
same,NF-kB SEAP reporter activity,RAW-Dual [3]; [6],0.347
same,NF-kB SEAP reporter activity,RAW-Dual [3]; [7],0.171
same,NF-kB SEAP reporter activity,RAW-Dual [3]; [8],0.223
NC(=O)N1CCC(CC(=O)N2CCC(C3c4ncc(Br)cc4CCc4cc(Cl)cc(Br)c43)CC2)CC1 (stereo not given),NF-kB SEAP reporter activity,"RAW-Dual [1]; cytotoxicity flag (confluency mask): cytotoxic (confluency <70% of control), agonist: Imiquimod (TLR7) […]",0.614
same,NF-kB SEAP reporter activity,"RAW-Dual [1]; cytotoxicity flag (confluency mask): cytotoxic (confluency <70% of control), agonist: MPLA (TLR4) […]",0.603
O=C(Nc1ccc(O)cc1)c1ccccc1O (library stock concentration (final ~1000-fold dilution): 10 mM),NF-kB SEAP reporter activity,RAW-Dual [2]; agonist: LPS (TLR4) 0.1 ug/mL,1.17
same,NF-kB SEAP reporter activity,RAW-Dual [2]; [6],1.93
same,NF-kB SEAP reporter activity,RAW-Dual [2]; [7],0.921
same,NF-kB SEAP reporter activity,RAW-Dual [2]; [8],1.04
O=C(Nc1ccc(O)cc1)c1ccccc1O,NF-kB SEAP reporter activity,RAW-Dual [1]; [4],1.68
same,NF-kB SEAP reporter activity,RAW-Dual [1]; [5],1.24
Nc1ccccc1NC(=O)c1cnccn1,NF-kB SEAP reporter activity,RAW-Dual [1]; [4],0.997
same,NF-kB SEAP reporter activity,RAW-Dual [1]; [5],1.12
CC(=O)Nc1ccc(C(=O)Nc2ccccc2N)cc1,NF-kB SEAP reporter activity,RAW-Dual [1]; [4],2.21
same,NF-kB SEAP reporter activity,RAW-Dual [1]; [5],1.74
Nc1ccccc1NC(=O)c1cnccn1 (library stock concentration (final ~1000-fold dilution): 10 mM),NF-kB SEAP reporter activity,RAW-Dual [2]; agonist: LPS (TLR4) 0.1 ug/mL,1.4
same,NF-kB SEAP reporter activity,RAW-Dual [2]; [6],1.16
same,NF-kB SEAP reporter activity,RAW-Dual [2]; [7],0.443
same,NF-kB SEAP reporter activity,RAW-Dual [2]; [8],0.532
CC(=O)Nc1ccc(C(=O)Nc2ccccc2N)cc1 (library stock concentration (final ~1000-fold dilution): 10 mM),NF-kB SEAP reporter activity,RAW-Dual [2]; agonist: LPS (TLR4) 0.1 ug/mL,2.28
same,NF-kB SEAP reporter activity,RAW-Dual [2]; [6],2.86
same,NF-kB SEAP reporter activity,RAW-Dual [2]; [7],0.724
same,NF-kB SEAP reporter activity,RAW-Dual [2]; [8],0.832
CO/N=C(\C(=O)NC1C(=O)N2C(C(=O)O)=C(CSc3nnnn3C)CSC12)c1csc(N)n1.CO/N=C(\C(=O)NC1C(=O)N2C(C(=O)O)=C(CSc3nnnn3C)CSC12)c1csc(N)n1.Cl (stereo not given),NF-kB SEAP reporter activity,RAW-Dual [1]; [5],1.06
CO/N=C(\C(=O)NC1C(=O)N2C(C(=O)O)=C(CSc3nnnn3C)CSC12)c1csc(N)n1.CO/N=C(\C(=O)NC1C(=O)N2C(C(=O)O)=C(CSc3nnnn3C)CSC12)c1csc(N)n1.Cl (stereo not given) (library stock concentration (final ~1000-fold dilution): 10 mM),NF-kB SEAP reporter activity,RAW-Dual [2]; agonist: LPS (TLR4) 0.1 ug/mL,0.999
same,NF-kB SEAP reporter activity,RAW-Dual [2]; [6],0.966
same,NF-kB SEAP reporter activity,RAW-Dual [2]; [7],1.14
same,NF-kB SEAP reporter activity,RAW-Dual [2]; [8],0.939
Cl.Cl.N/C(=N\OCC(O)CN1CCCCC1)c1cccnc1 (stereo not given) (library stock concentration (final ~1000-fold dilution): 10 mM),NF-kB SEAP reporter activity,RAW-Dual [2]; agonist: LPS (TLR4) 0.1 ug/mL,1.1
same,NF-kB SEAP reporter activity,RAW-Dual [2]; [6],0.949
same,NF-kB SEAP reporter activity,RAW-Dual [2]; [7],1.15
same,NF-kB SEAP reporter activity,RAW-Dual [2]; [8],1.09
Cl.Cl.N/C(=N\OCC(O)CN1CCCCC1)c1cccnc1 (stereo not given),NF-kB SEAP reporter activity,RAW-Dual [1]; [4],0.94
same,NF-kB SEAP reporter activity,RAW-Dual [1]; [5],1.08
NC(CSC(c1ccccc1)(c1ccccc1)c1ccccc1)C(=O)O (stereo not given) (library stock concentration (final ~1000-fold dilution): 10 mM),NF-kB SEAP reporter activity,RAW-Dual [2]; agonist: LPS (TLR4) 0.1 ug/mL,0.775
same,NF-kB SEAP reporter activity,RAW-Dual [2]; [6],0.732
same,NF-kB SEAP reporter activity,RAW-Dual [2]; [7],0.699
same,NF-kB SEAP reporter activity,RAW-Dual [2]; [8],0.656
